In the library only some 21% were active in any assay of this set; here they are far more common.
Shiga inhibitor – A qHTS for Small Molecule Inhibitors of Shiga Toxin | Vero cells, Shiga toxin protein synthesis inhibition reporter | inhibition, % at 38.7 µM | 9.2% of 290,000 active; in the data active = inhibition mostly above about 28%, no sharp cut-off; inactive = mostly below about 43%; also: 0% is about no effect
Pf growth 48h – Primary qHTS for delayed death inhibitors of the malarial parasite plastid, 48 hour incubation. P. falciparum luciferase growth in erythrocytes, 48 h. Potency, µM (doses to about 28.7 µM), inactives show at the highest dose activity change, negative = inhibition, actives largely listed as inhibitors. 5.9% of 310,000 active. AID 504832, 2011; also: potency is read from the fitted curve at half-maximal effect; % is scaled to controls: 0 for no effect and ±100 for the full control effect
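Firefly luciferase activity from engineered P. falciparum reports growth; inhibitors lower the luminescent signal. Cultures contained 2% hematocrit erythrocytes at 0.1% final parasitemia.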
Cycloheximide cs – Cycloheximide Counterscreen for Small Molecule Inhibitors of Shiga Toxin; max response, %; AID 2314, 2010; cell reporter, cycloheximide protein synthesis inhibition counterscreen; 12% of 300,000 active; in the data active = max response mostly above about 13%, no sharp cut-off; inactive = mostly below about 14%; also: read at 38.3 µM for the half of the compounds with a filed dose; 0% is about no effect
HCV inhibitor – qHTS Assay for Inhibitors of Hepatitis C Virus (HCV); 3.4% of 340,000 active; Potency, µM (titrated, usually from 41.8 µM), for the others: top-dose activity change, negative = inhibition, actives largely listed as inhibitors; AID 651820, 2012; Huh7.5.1 HCVcc-Cre infection, luciferase reporter, 44 h; also: potency is read from the fitted curve at half-maximal effect; % is scaled to controls: 0 for no effect and ±100 for the full control effect
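Whole-lifecycle infectious HCVcc-Cre system; cells 1,000/well, compound then virus (~0.5 moi) added 4 h after plating, 44 h culture. Luciferase read 15 sec following 15 min substrate incubation, room temp.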
HCMV inh – qHTS Assay for inhibitors of the human cytomegalovirus (HCMV); 4.5% of 410,000 active; HFF cells, HCMV-luciferase reporter, 72 h; hits give low values; activity change, negative = inhibition, % at 57.5 µM; in the data active = activity change below about -60%; inconclusive = no clear call, values can overlap the other calls; inactive = above about -39%; also: % is scaled to controls: 0 for no effect and ±100 for the full control effect
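Cell-based, HFFs, 1000 cells/well, 16 h 37C; cpds in DMSO + HCMV-luc, MOI 1 PFU/cell; 72 h 37C; OneGlo luminescence after 5 min RT; norm. to buffer vs Salinomycin 10uM.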
Pf growth 96h – Primary qHTS for delayed death inhibitors of the malarial parasite plastid, 96 hour incubation. 6.9% of 320,000 active. P. falciparum luciferase reporter growth, 96 h. Potency, µM (top dose mostly 28.7 µM), for inactives: at the highest dose activity change, negative = inhibition, usual class: inhibitors; also: potency is read from the fitted curve at half-maximal effect; % is scaled to controls: 0 for no effect and ±100 for the full control effect
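P. falciparum expressing integrated firefly luciferase, in erythrocytes at 2% hematocrit, 0.05% parasitemia, incubated with compounds 96 h at 37 C, 5% CO2. Growth inhibition read as loss of luminescence; two-generation exposure targets delayed-death apicoplast inhibitors.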
An asterisk follows results filed as active; i = inactive; u = inconclusive; x = not tested or not shown; + = active, no number; [ ] = another dose, or the depositor's remark. Unless noted, calls follow the shape of the dose curve; as a rule, active = well fitted inhibition curve with a large enough effect; inconclusive = small, poorly fitted or top-dose-only effect, or another doubt; inactive = no such curve, though single readings can be large or run the other way.

SMILES	Shiga inhibitor	Pf growth 48h	Cycloheximide cs	HCV inhibitor	HCMV inh	Pf growth 96h
COc1ccc(NC(=O)n2nc(OC(=O)c3cccs3)cc2N)cc1	51*	181%	33*	15%	36	123%
Cc1cccc(CC(=O)NCc2nc3cccnc3n2Cc2ccc(F)cc2)c1	x	x	x	x	-63*	x
Cc1csc(NC(=O)c2cccc(S(=O)(=O)N3CCN(C)CC3)c2)n1	21	-5%	5	-18%	60	4%
Cc1ccc(-c2nc(N/N=C/c3ccccc3[N+](=O)[O-])c3ccccc3n2)cc1	9	140%	35	u	93	89%
Nc1ncnc2c1ncn2[C@@H]1O[C@H](C(=O)N2CCN(CC(=O)Nc3cccc4c3CNC4=O)CC2)[C@@H](O)[C@H]1O	-3	x	-7	x	x	x
Cc1cc(Nc2cccc(O)c2)c2cccc(Br)c2n1	x	x	x	x	-39	x
Nc1n[nH]c(-c2ccc(Br)cc2)c1Cl	4	42%	9	-9%	-109*	37%
COc1ccccc1/C=C/C=N/NC(=O)Cc1cccs1	73*	10%	42*	u	21	5%
COc1ccc(N2CCN(C(CNS(=O)(=O)c3cc(F)ccc3F)c3cccnc3)CC2)cc1 (stereo not drawn)	-19	x	-6	2%	-107*	u
COc1ccc(F)cc1S(=O)(=O)NCCc1csc(-c2ccc(Cl)cc2)n1	x	x	x	x	-15	x
O=C(c1ccccc1)n1c(=S)nc2ccccn21	97*	227%	52*	-23%	14	5%[5.75 µM]
CN(CC(=O)Nc1ccccc1Cl)C(=O)c1cccc(S(=O)(=O)N2CCN(Cc3ccccc3)CC2)c1	x	u	x	u	-80*	-12%
Cc1ccc(C(=O)N2CCN(Cc3ccc4c(c3)OCO4)CC2)cc1C	-6	43%	-4	u	2	44%
O=c1c2ccccc2nc2c3ccccc3cnn12	78*	78%	40*	u	-29	96%
CCOC(=O)N1CCN(c2nc(-c3ccc(F)cc3)cs2)CC1	48*	13%	23*	u	-15	92%
CN(Cc1cccc(Cl)c1Cl)C(=O)c1cccc(S(=O)(=O)N2CCN(Cc3ccccc3)CC2)c1	-9	u	-2	x	-35	u
COc1ccc(CNC(=O)c2ccc(CS(=O)Cc3cccc(Cl)c3)o2)cc1 (stereo not drawn)	-5	1%	-2	-1%	2	u
O=c1oc(-c2ccc(Cl)cc2[N+](=O)[O-])nc2ccccc12	x	x	x	x	21	x
CCc1ccc(C(C)NC(=O)c2cccs2)cc1 (stereo not drawn)	x	x	x	2%	3	x
CCC(CC)C(=O)N1c2ccccc2C(C)(c2ccccc2)CC1(C)C (stereo not drawn)	x	x	x	x	-15	x
Cc1ccc(N(C(=O)Cn2nnc3ccccc32)C(C(=O)NCc2ccco2)c2cccnc2)cc1 (stereo not drawn)	-4	10µM*	21	-2%	-24	u
CN(Cc1ccccc1)C(=O)c1ccc2c(c1)N(Cc1ccccc1F)C(=O)c1ccccc1S2(=O)=O	x	x	x	x	-23	x
O=C(COc1ccc(F)cc1)N1CCC(Cc2ccccc2)CC1	52	u	14*	-1%	x	-10%
COc1cc(Cl)cc(CN2CCC(CCC(=O)NC3CC3)CC2)c1OC	-1	u	-1	u	12	13µM*
COc1c(F)c(F)c(C(=O)Nc2ccc(N3CCN(C(C)=O)CC3)c(Cl)c2)c(F)c1F	-6	u	0	u	-83*	x
SMILES	Shiga inhibitor	Pf growth 48h	Cycloheximide cs	HCV inhibitor	HCMV inh	Pf growth 96h
O=C(CN1CCN(S(=O)(=O)c2cccc(Cl)c2)CC1)NCC1(N2CCOCC2)CCCCC1	x	10µM*	x	-14%	-11	u
S=C(NCCN1CCOCC1)N/N=C/c1cccs1	-6	3.3µM*	-5	1%	26	2.3µM*
O=C(Nc1ccc(-n2cccn2)cc1)C1CCCCN1Cc1cccc2cccnc12 (stereo not drawn)	11	u	24*	u	19	u
COc1cc(NS(=O)(=O)c2ccc(NC(=O)CCC(=O)O)cc2)nc(OC)n1	-1	29%	-1	-2%	32	0%
O=C(Nc1ccccn1)Nc1ccccc1[N+](=O)[O-]	47*	67%	40*	-21%	211	u
CC[C@H](C)[C@H](NC(=O)[C@H](CCC(=O)O)NC(=O)[C@H](CO)NC(=O)[C@@H](NC(=O)[C@@H](N)CO)C(C)C)C(=O)N[C@@H](CCC(N)=O)C(=O)N[C@@H](CC(C)C)C(=O)N[C@@H](CCSC)C(=O)N[C@@H](Cc1cnc[nH]1)C(=O)N[C@@H](CC(N)=O)C(=O)N[C@@H](CC(C)C)C(=O)NCC(=O)N[C@@H](CCCCN)C(=O)N[C@@H](Cc1cnc[nH]1)C(=O)N[C@@H](CC(C)C)C(=O)N[C@@H](CC(N)=O)C(=O)N[C@@H](CO)C(=O)N[C@@H](CCSC)C(=O)N[C@@H](CCC(=O)O)C(=O)N[C@@H](CCCNC(=N)N)C(=O)N[C@H](C(=O)N[C@@H](CCC(=O)O)C(=O)N[C@@H](Cc1c[nH]c2ccccc12)C(=O)N[C@@H](CC(C)C)C(=O)N[C@@H](CCCNC(=N)N)C(=O)N[C@@H](CCCCN)C(=O)N[C@@H](CCCCN)C(=O)N[C@@H](CC(C)C)C(=O)N[C@@H](CCC(N)=O)C(=O)N[C@@H](CC(=O)O)C(=O)N[C@H](C(=O)N[C@@H](Cc1cnc[nH]1)C(=O)N[C@@H](CC(N)=O)C(=O)N[C@@H](Cc1ccccc1)C(=O)N[C@H](C(=O)N[C@@H](C)C(=O)N[C@@H](CC(C)C)C(=O)NCC(=O)O)C(C)C)C(C)C)C(C)C	-7	x	-2	x	x	x
CCOC(=O)C(=CNc1cc(Cl)c(-c2ccco2)c(Cl)c1)C(=O)OCC	-6	12µM*	-2	13µM*	9	-110%
CCOC(=O)c1cc(-c2ccccc2)sc1NC(=O)C(C)OC(=O)c1ccncc1 (stereo not drawn)	0	39%	-2	-11%	u	-40%
Cc1cccn2c(/C=N/OCc3cccc(F)c3)c(-c3ccc(Cl)cc3)nc12	-6	u	-4	6%	4	u
Cc1cc(OCc2nnc(SC(C)C(=O)O)n2-c2ccccc2)ccc1Cl (stereo not drawn)	x	-1%	-1	9%	-8	u
COc1cccc(NC(=O)Cc2ccccc2)c1	16	8%	-3	-30%	-2	u
CCCn1c2ccccc2c2cnn(CC(=O)NCCCN3CCCC(C)C3)c(=O)c21 (stereo not drawn)	-8	-13%	-6	u	-65*	15µM*
CCN(CC)S(=O)(=O)c1cc(NC(=O)COC(=O)c2c(C)noc2C)ccc1C	x	u	x	14µM*	2	u
O=C(NCCC1=CCCCC1)NC12CC3CC(CC(C3)C1)C2	70*	-4%	44*	-19%	10	-101%
CC(C)(C)n1nnnc1C(c1ccccc1)N1CCN(c2c(Cl)cncc2Cl)CC1 (stereo not drawn)	x	x	x	x	-13	x
COc1ccc(NS(=O)(=O)c2ccc3nc(COc4cccc5ccccc45)[nH]c3c2)cc1	35	u	13	u	-79*	u
CCCCOc1ccc(CNC(=O)Cc2ccc(NC(=O)N3CCSc4ncccc43)cc2)cc1	x	x	x	x	0	x
COc1ccccc1NC(=O)Nc1nn(C)c2cccc(OC)c12	3	u	0	14%	-5	12µM*
Cc1ccc(S(=O)(=O)CCC(=O)NCCc2ccccc2)cc1	-5	-7%	2	10%	-2	1%
O=C(COc1ccc(Br)cc1)Nc1ccc(NC(=O)c2ccccc2)cc1	15	8%	2	x	-68*	u
COc1ccc(NC(=O)[C@H](C)NC(=O)[C@@H]2Cc3ccccc3CN2C(=O)OC(C)(C)C)cc1	-3	u	-3	-14%	+	u
Cc1ccc(S(=O)(=O)c2nc(S(C)(=O)=O)sc2N2CCC3(CC2)OCCO3)cc1	-7	u	-2	-11%	-2	u
CCn1ccnc1CN(C)Cc1nc(-c2cccc(Cl)c2)no1	49	61%	30*	-7%	7	5%
O=C(O)c1ccc(C=NNC(=O)c2cccc3ccccc23)cc1	x	x	x	21%	-30	x
